We go through 24 compounds from ChEMBL document CHEMBL2218924, “A broad activity screen in support of a chemogenomic map for kinase signalling research and drug discovery” (Biochem J, 2013).

Structures are written as SMILES.

Assay [1] concerns the target Mitogen-activated protein kinase 10 (Homo sapiens) (UniProt P53779). The following applies: at 10 µM.
For assay [2], the target named is Vascular endothelial growth factor receptor 2 (Homo sapiens) (UniProt P35968). The following applies: at 1 µM.
Chain of Vascular endothelial growth factor receptor 2 (Homo sapiens) (P35968 whole entry): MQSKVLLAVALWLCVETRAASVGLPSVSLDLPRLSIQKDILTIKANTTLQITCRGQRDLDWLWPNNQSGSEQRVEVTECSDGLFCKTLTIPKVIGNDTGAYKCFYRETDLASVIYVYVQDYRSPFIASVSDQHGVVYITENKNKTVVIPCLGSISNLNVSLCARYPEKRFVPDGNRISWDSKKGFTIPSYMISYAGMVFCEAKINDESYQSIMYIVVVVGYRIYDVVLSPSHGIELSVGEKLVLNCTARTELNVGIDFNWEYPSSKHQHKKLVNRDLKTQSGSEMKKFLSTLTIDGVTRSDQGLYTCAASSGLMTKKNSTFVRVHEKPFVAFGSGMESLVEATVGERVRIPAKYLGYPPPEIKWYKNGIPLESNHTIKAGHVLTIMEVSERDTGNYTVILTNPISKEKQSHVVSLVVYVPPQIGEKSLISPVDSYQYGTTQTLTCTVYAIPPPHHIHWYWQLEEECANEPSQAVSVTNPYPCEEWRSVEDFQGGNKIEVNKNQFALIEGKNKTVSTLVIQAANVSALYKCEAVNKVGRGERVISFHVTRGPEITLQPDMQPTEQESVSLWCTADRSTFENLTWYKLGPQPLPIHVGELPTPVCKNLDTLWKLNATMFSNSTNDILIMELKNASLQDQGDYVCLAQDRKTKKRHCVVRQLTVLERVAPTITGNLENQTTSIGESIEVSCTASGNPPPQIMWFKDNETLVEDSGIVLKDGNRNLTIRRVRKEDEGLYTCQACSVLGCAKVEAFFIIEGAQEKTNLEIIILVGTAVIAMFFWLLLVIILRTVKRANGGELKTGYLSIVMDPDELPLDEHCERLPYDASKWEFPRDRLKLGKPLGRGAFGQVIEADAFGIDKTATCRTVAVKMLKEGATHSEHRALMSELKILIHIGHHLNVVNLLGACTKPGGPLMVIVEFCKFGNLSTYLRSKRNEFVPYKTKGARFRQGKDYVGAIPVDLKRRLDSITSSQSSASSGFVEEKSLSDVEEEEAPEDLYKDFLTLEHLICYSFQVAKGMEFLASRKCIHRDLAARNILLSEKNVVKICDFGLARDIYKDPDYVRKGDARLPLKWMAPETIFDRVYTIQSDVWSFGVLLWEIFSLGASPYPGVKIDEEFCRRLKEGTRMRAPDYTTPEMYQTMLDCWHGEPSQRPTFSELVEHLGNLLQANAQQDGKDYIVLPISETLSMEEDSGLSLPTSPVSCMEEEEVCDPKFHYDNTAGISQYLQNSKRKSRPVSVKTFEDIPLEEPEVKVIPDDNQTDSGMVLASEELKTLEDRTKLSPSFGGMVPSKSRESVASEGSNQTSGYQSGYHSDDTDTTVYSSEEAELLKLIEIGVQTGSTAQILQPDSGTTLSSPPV
Assay [3] has the same target. As to conditions: at 10 µM.
Assay [4] concerns the target LIM domain kinase 1 (Homo sapiens) (UniProt P53667). As to conditions: at 1 µM.
Assay [5] has the same target. The following applies: at 10 µM.
Assay [6] has as its target T1, Serine/threonine-protein kinase STK11 (Homo sapiens) (UniProt Q15831).
T1 sequence (whole entry): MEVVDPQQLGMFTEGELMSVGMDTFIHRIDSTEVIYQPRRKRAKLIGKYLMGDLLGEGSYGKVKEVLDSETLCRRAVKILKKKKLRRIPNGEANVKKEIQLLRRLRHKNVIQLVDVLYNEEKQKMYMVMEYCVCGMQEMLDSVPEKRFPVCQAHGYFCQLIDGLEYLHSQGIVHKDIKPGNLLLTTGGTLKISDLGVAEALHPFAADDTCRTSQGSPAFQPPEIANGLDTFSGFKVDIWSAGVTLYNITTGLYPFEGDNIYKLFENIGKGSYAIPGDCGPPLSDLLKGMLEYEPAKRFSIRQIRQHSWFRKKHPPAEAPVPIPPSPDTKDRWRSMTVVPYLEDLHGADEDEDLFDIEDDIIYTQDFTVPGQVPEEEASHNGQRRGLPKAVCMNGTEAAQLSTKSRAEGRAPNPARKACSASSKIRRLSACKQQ
The following applies: at 1 µM.

Assay [7] concerns the target T1, Serine/threonine-protein kinase STK11 (Homo sapiens). The following applies: at 10 µM.
Assay [8] concerns the target Serine/threonine-protein kinase 10 (Homo sapiens) (UniProt O94804). As to conditions: at 1 µM.
For assay [9] the target is unchanged. The following applies: at 10 µM.
Assay [10] deals with Tyrosine-protein kinase Lck (Homo sapiens) (UniProt P06239). The following applies: at 1 µM.
Chain of Tyrosine-protein kinase Lck (Homo sapiens) (P06239 2-509 limits assumed): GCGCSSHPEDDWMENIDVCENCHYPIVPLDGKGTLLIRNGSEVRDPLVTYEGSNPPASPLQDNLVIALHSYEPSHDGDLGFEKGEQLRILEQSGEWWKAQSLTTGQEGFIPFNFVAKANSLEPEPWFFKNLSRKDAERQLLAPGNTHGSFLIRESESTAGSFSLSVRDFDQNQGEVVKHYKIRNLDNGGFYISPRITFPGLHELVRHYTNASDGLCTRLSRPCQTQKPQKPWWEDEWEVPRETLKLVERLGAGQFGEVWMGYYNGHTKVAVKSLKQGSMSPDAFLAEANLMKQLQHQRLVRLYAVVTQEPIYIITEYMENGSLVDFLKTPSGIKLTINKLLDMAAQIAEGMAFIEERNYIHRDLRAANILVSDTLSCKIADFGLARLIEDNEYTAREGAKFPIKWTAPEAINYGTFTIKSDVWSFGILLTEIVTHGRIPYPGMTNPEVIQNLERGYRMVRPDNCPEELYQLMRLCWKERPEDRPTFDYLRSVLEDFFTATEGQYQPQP

Chain of LIM domain kinase 1 (Homo sapiens) (P53667 whole entry, looked up, the tested form may be a part): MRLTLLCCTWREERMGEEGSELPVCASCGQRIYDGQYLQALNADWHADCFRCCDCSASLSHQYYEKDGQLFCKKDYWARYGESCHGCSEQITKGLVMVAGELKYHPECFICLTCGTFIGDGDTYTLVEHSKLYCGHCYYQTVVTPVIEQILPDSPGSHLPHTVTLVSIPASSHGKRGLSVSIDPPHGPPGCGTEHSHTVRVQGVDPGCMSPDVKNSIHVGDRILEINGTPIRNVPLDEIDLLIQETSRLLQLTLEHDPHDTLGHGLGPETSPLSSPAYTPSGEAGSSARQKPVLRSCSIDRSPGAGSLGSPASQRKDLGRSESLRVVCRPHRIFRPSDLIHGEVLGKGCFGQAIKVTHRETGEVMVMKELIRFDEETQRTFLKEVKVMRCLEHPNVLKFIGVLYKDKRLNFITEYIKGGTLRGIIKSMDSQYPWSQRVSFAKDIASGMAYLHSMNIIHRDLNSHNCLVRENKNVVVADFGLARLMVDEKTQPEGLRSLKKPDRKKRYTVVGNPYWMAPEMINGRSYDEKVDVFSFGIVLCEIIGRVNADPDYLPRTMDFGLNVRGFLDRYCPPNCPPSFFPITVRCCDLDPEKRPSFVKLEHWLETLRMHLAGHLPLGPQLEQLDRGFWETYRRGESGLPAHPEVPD
Chain of Serine/threonine-protein kinase 10 (Homo sapiens) (O94804 whole entry, looked up): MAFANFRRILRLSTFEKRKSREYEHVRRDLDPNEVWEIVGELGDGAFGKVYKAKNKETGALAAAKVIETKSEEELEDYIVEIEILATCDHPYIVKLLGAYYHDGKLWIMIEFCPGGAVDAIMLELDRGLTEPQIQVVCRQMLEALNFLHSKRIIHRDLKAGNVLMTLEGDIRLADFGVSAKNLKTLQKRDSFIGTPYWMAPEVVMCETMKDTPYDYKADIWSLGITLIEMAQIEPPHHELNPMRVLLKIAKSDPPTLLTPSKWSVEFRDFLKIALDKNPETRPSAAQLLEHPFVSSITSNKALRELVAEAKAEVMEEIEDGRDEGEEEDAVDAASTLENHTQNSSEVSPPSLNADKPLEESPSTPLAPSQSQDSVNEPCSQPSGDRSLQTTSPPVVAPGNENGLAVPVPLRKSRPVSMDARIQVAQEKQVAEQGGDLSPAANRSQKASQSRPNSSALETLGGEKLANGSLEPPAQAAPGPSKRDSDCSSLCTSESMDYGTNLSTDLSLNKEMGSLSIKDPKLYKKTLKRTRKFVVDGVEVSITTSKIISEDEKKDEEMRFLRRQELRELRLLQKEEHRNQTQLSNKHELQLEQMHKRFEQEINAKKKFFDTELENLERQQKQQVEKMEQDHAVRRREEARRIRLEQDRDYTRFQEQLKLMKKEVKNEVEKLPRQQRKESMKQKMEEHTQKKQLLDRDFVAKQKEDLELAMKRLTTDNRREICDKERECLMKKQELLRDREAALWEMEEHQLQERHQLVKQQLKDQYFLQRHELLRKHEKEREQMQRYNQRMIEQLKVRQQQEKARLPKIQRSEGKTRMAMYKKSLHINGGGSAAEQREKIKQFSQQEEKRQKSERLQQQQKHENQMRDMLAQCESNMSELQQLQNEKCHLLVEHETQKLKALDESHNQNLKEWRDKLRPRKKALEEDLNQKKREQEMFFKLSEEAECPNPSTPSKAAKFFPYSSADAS
Chain of Mitogen-activated protein kinase 10 (Homo sapiens) (P53779 whole entry): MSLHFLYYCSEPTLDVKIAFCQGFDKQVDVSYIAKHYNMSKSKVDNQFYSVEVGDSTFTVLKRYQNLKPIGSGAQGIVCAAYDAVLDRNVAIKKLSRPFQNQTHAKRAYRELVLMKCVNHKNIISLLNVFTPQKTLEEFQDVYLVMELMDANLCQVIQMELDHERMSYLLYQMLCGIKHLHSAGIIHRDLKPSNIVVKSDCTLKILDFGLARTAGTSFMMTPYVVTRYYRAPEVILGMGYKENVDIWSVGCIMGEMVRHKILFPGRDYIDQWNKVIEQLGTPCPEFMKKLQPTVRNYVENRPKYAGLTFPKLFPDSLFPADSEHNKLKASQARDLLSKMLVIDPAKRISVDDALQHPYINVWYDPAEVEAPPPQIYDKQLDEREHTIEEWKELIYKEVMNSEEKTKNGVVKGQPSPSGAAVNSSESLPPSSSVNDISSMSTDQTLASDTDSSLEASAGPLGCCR

Regarding `CCCC(=O)Oc1ccc2[nH]c(C(=O)c3cc4ccccc4[nH]3)cc2c1`, the residual activity came out at 69% in [1]; 94% in assay [2]; 70% in assay [3]; 98% in assay [4]; 80% in assay [5]; 98% in [6]. In addition, the residual activity was 96% in assay [7], 85% in assay [8], 96% in [9] and 89% in assay [10].
Take `CC(C)c1nn(-c2c(Cl)cccc2Cl)c2nc(Cc3ccc(OCCO)cc3)[nH]c(=O)c12`: the residual activity in [1] is 29%; in [2], 98%; in assay [3] it was 89%; in assay [4] it was 102%; in [5], 84%; in assay [6], 90%. In addition, the residual activity in assay [7] stood at 48%; in assay [8] it was 55%; in assay [9] it was 55%; in assay [10], 104%.
For the compound `NC(=O)Nc1sc(-c2ccc(F)cc2)cc1C(N)=O`, the residual activity in assay [1] was found to be 33%; in assay [2] it was 41%; in assay [3] it was 6%; in [4], 46%; in assay [5], 7%; in assay [6], 92%. The residual activity in assay [7] stood at 73%.
`CCCCc1c(-c2ccc(OC)cc2)[nH]c2nccnc12`: the residual activity was determined as 41% in [1]; 73% in assay [2]; 68% in [3]; 50% in assay [4]; 57% in [5]; 108% in [6]. Moreover, the residual activity in assay [7] was determined as 101%; in [9] it was 110%; in assay [10], 55%.
As for `O=C(NC(NC(=S)Nc1ccc(F)c([N+](=O)[O-])c1)C(Cl)(Cl)Cl)C(c1ccccc1)c1ccccc1` (centres undefined), the residual activity in assay [1] came out at 79%; in [2], 104%; in [3], 102%; in [4], 90%; in assay [5], 75%; in assay [6], 98%. The values for the residual activity in assay [7] and in assay [10] were 103% and 95%, respectively.
For the compound `O=c1cc(N2CCNCC2)oc2c(-c3ccccc3)cccc12`, the residual activity in assay [1] is 89%; in assay [2] it was 100%; in assay [3], 89%; in assay [4], 92%; in assay [5] it was 86%; in assay [6], 97%. In addition, the values for the residual activity in assay [7], in [8] and in assay [9] were 92%, 95% and 89%, respectively.
Consider `CC(C)(C)n1nc(Cc2cccc3ccccc23)c2c(N)ncnc21`, for which the residual activity is -1% in [1]; 69% in assay [2]; 14% in assay [3]; 101% in assay [4]; 69% in [5]; 91% in assay [6]. The residual activity in [7] is 61%; in [8], 80%; in assay [9], 41%; in assay [10], 36%.
`Nc1ncnc2c1cnn2-c1ccccc1`: the residual activity in assay [1] is 70%; in assay [2] it was 102%; in assay [3] it was 83%; in assay [4], 99%; in assay [5], 67%; in assay [6], 96%. The figures for the residual activity in assay [7], in assay [8] and in assay [9] were 98%, 98% and 85%, respectively.
`c1ccc(-c2cnc(Nc3ccc(OCCN4CCCC4)cc3)s2)cc1`: the residual activity in [1] was 36%; in assay [2], 10%; in [3], 4%; in [4], 64%; in assay [5], 16%; in [6] it was 108%. The residual activity in [7] is 103%; in assay [8] it was 75%; in assay [9] it was 55%; in assay [10] it was 58%.
For the compound `COc1cc2nccc(Oc3ccc(NC(=S)NC(=O)c4ccccc4C)cc3)c2cc1OC`, the residual activity in assay [1] was 79%; in [2] it was 4%; in [3] it was 3%; in [4], 60%; in assay [5], 28%; in assay [6] it was 98%. Also, the residual activity stood at 90% in [7], 6% in [8], 7% in assay [9] and 1% in [10].
Regarding `COc1cc2ncnc(Nc3cccc(Cl)c3)c2cc1OC`, the residual activity in assay [1] stood at 50%; in assay [2] it was 60%; in [3], 16%; in assay [4] it was 111%; in [5], 41%; in assay [6], 100%. Further, the residual activity in assay [7] is 101%; in assay [8], 24%; in [9] it was 8%; in assay [10], 52%.
For the compound `Nc1ncnc2c1c(-c1ccc(Oc3ccccc3)cc1)cn2C1CCCC1`, the residual activity in assay [1] is 81%; in assay [2] it was 24%; in assay [3], 3%; in assay [4] it was 72%; in assay [5], 13%; in [6], 105%. For the same compound, the residual activity came to 91% in assay [7], 73% in [8], 38% in assay [9] and 1% in assay [10].
In the case of `CCCCc1c(-c2ccc(O)cc2)[nH]c2nccnc12`, the residual activity was 23% in assay [1]; 77% in [2]; 42% in assay [3]; 64% in [4]; 53% in assay [5]; 73% in [7]. The residual activity in [8] came to 80%; in assay [9], 90%; in [10], 48%.
On to `Nc1nc(Nc2ccc(S(N)(=O)=O)cc2)nn1C(=O)c1c(F)cccc1F`, for which the residual activity in [1] is 12%; in [2], 33%; in assay [3], 4%; in assay [4], 12%; in assay [5], 2%; in assay [6], 99%. Further, the residual activity in assay [7] turned out to be 95%; in assay [8], 17%; in assay [9] it was 6%; in [10], 58%.
Consider `O=C(CCCc1ccc(-c2ccccc2F)cc1)Nc1ccc(O)cc1`, for which the residual activity turned out to be 94% in [1]; 110% in assay [2]; 108% in assay [3]; 96% in assay [4]; 85% in assay [5]; 100% in assay [6]. In addition, the residual activity in [7] came to 97%; in [8], 112%; in assay [9], 94%; in assay [10], 99%.
`O=C1NC(=O)c2c1c1c3ccccc3[nH]c1n1cncc21`: the residual activity turned out to be 11% in [1]; 10% in assay [2]; 8% in assay [3]; 71% in assay [4]; 48% in assay [5]; 84% in [6]. Besides, the residual activity stood at 62% in assay [7], 70% in assay [8], 58% in assay [9] and 61% in assay [10].
Take `CCN1/C(=C/C(C)=O)Sc2ccc(OC)cc21`: the residual activity in assay [1] is 64%.
On to `CC(C)(C)c1nc2c3ccc(F)cc3c3c(=O)[nH]ccc3c2[nH]1`, for which the residual activity in assay [1] is -7%; in [2] it was 65%; in assay [3], 24%; in assay [4], 98%; in assay [5], 63%; in assay [8], 72%. Besides, the residual activity in assay [9] stood at 32%.
As to `O=c1cc(N2CCOCC2)oc2c1ccc1ccccc12`, the residual activity was found to be 70% in [1]; 103% in [2]; 87% in assay [3]; 108% in assay [4]; 92% in [5]; 102% in [6]. For the same compound, the residual activity in assay [7] was found to be 93%; in assay [8], 98%; in assay [9], 91%.
For `O=C1Nc2ccc(Cl)cc2/C1=C/c1cc(Cl)c(O)c(Cl)c1`, the residual activity in assay [1] was 32%; in assay [2] it was 13%; in [3], 1%; in [4], 88%; in assay [5], 42%; in assay [6], 91%. Also, the residual activity in assay [7] was determined as 86%; in assay [8] it was 67%; in assay [9], 47%; in [10] it was 95%.
For the compound `COc1ccc2c(c1)c(C1=C(c3c[nH]c4ccccc34)C(=O)NC1=O)cn2CCCN(C)C`, the residual activity came to 37% in assay [1]; 28% in [2]; 3% in assay [3]; 99% in assay [4]; 65% in [5]; 101% in [6]. For the same compound, the residual activity in assay [7] amounted to 99%; in assay [8], 54%; in assay [9] it was 22%.
`Cn1c2ccccc2c2c3c(c4c5ccccc5n(CCC#N)c4c21)CNC3=O`: the residual activity in [1] amounted to 9%; in assay [2], 7%; in [3] it was 6%; in [4] it was 48%; in assay [5], 20%; in assay [6] it was 82%. Further, the residual activity in [7] came to 96%; in assay [8] it was 21%; in assay [9] it was 8%.
Turning to `CN(C)S(=O)(=O)c1ccc2c(c1)/C(=C/c1cc3c([nH]1)CCCC3)C(=O)N2`, the residual activity was 81% in assay [1]; 51% in assay [2]; 40% in assay [3]; 90% in [4]; 77% in assay [5]; 99% in assay [6]. The residual activity in assay [7] turned out to be 96%; in assay [8], 63%; in [9] it was 78%.
Consider `Cn1sc(=O)n(Cc2ccccc2)c1=O`, for which the residual activity in assay [1] worked out at 94%; in [2] it was 99%; in assay [3], 91%; in assay [4], 86%; in assay [5], 79%; in assay [6], 97%. For the same compound, the residual activity in [7] worked out at 93%; in assay [8], 95%; in assay [9], 95%.
